Test results reported in PubChem BioAssay AID1159580 (chemical genetic matrix, 2015).
Several values for one entry are separate records, joined by “and”; a condition that tells them apart may be missing. Identical values can stand only once. In all, about 5,500 compounds went through this assay and about 2,000 (36%) were called active. Not shown: some 18% with an inconclusive outcome. Cut-off read from the data, not from the text of the source: active = normalized growth mostly below about 0.91 (no sharp cut-off); inconclusive = no clear call, values can overlap the other calls; inactive = mostly above about 0.92. Some of the results follow.

Assay: chemical genetic growth profiling, strain panel (AID 1159580);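 note: tested at 20 µM; growth read once vehicle control cultures reached saturation at 30 °C; 1 = growth at the plate median or of vehicle wells; lower values mean less growth of the strain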
Conditions: S. cerevisiae deletion strains, growth OD

Measured: normalized growth

CC(=O)O[C@H]1CC[C@@]2(C)C(C[C@@H](OC(C)=O)[C@@]3(C)C4=CC(=O)O[C@@H](c5ccoc5)[C@]4(C)CCC23)C1(C)C (stereo partly drawn)
active: locus YKL009W, strain mrt4, hits give low values 1.21 [resistant]
inactive: locus YAL021C, strain ccr4, hits give low values 1 | locus YAL026C, strain drs2, hits give low values 1.01 | locus YAL030W, strain snc1, hits give low values 0.999 | locus YBL061C, strain skt5, hits give low values 0.997 | locus YBR009C, strain hhf1, hits give low values 1.02 | locus YBR021W, strain FUR4, hits give low values 0.981 | locus YBR023C, strain chs3, hits give low values 0.996 | locus YBR171W, strain sec66, hits give low values 1 | locus YBR229C, strain ROT2, hits give low values 1.01 | locus YBR231C, strain swc5, hits give low values 1.01 | locus YBR279W, strain paf1, hits give low values 1 | locus YCL011C, strain gbp2, hits give low values 1.01 | locus YCL016C, strain dcc1, hits give low values 1.01 | locus YCL029C, strain bik1, hits give low values 0.989 | locus YCL061C, strain MRC1, hits give low values 0.994 | locus YCL069W, strain vba3, hits give low values 1.02 | locus YCR088W, strain abp1, hits give low values 1 | locus YDL005C, strain med2, hits give low values 1 | locus YDL035C, strain GPR1, hits give low values 1.02 | locus YDL040C, strain nat1, hits give low values 1 | locus YDL074C, strain BRE1, hits give low values 1 | locus YDL101C, strain DUN1, hits give low values 0.999 | locus YDL134C, strain PPH21, hits give low values 1 | locus YDL185W, strain tfp1, hits give low values 1 | locus YDL192W, strain arf1, hits give low values 0.988 | locus YDR001C, strain nth1, hits give low values 1 | locus YDR069C, strain doa4, hits give low values 1.02 | locus YDR101C, strain arx1, hits give low values 1.01 | locus YDR137W, strain rgp1, hits give low values 0.96 | locus YDR150W, strain NUM1, hits give low values 1.01 | locus YDR159W, strain sac3, hits give low values 1 | locus YDR162C, strain NBP2, hits give low values 0.992 | locus YDR195W, strain ref2 1.02 | locus YDR297W, strain sur2, hits give low values 1.02 | locus YDR318W, strain mcm21, hits give low values 0.998 | locus YDR334W, strain swr1, hits give low values 1.01 | locus YDR335W, strain msn5, hits give low values 0.997 | locus YDR388W, hits give low values 1 | locus YDR392W, strain spt3, hits give low values 0.974 | locus YDR502C, strain sam2, hits give low values 0.992 | locus YEL003W, strain gim4, hits give low values 1 | locus YEL037C, strain rad23, hits give low values 1 | locus YEL061C, strain CIN8 (second series), hits give low values 1.01 | locus YEL061C, strain CIN8, hits give low values 1.01 | locus YER015W, strain faa2, hits give low values 0.991 | locus YER016W, strain bim1, hits give low values 0.997 | locus YER110C, hits give low values 0.992 | locus YER111C, strain swi4, hits give low values 1.01 | locus YER155C, strain BEM2 (second series), hits give low values 0.992 | locus YER155C, strain BEM2, hits give low values 1.01 | locus YER167W, strain BCK2, hits give low values 1.01 | locus YFR010W, strain ubp6, hits give low values 1 | locus YGL078C, strain dbp3, hits give low values 0.992 | locus YGL086W, strain mad1, hits give low values 1.01 | locus YGL167C, strain pmr1, hits give low values 1.01 | locus YGL173C, strain kem1, hits give low values 1.01 | locus YGL227W, strain vid30, hits give low values 0.997 | locus YGL240W, strain doc1, hits give low values 1.02 | locus YGL248W, strain PDE1, hits give low values 1 | locus YGL253W, strain hxk2, hits give low values 1 | locus YGR078C, strain PAC10, hits give low values 0.988 | locus YGR135W, strain pre9, hits give low values 0.975 | locus YGR229C, strain SMI1, hits give low values 1 | locus YGR252W, strain gcn5, hits give low values 0.929 | locus YHR013C, strain ard1, hits give low values 0.978 | locus YHR027C, strain rpn1, hits give low values 1.01 | locus YHR030C, strain SLT2, hits give low values 0.955 | locus YHR079C, strain IRE1 (second series), hits give low values 0.993 | locus YHR079C, strain IRE1, hits give low values 0.98 | locus YHR094C, strain hxt1, hits give low values 0.998 | locus YHR129C, strain ARP1, hits give low values 1.01 | locus YHR142W, strain chs7, hits give low values 1 | locus YHR200W, strain rpn10, hits give low values 0.994 | locus YIL066C, strain RNR3, hits give low values 1.02 | locus YIL073C, strain SPO22, hits give low values 1.02 | locus YIL125W, strain kgd1, hits give low values 1.01 | locus YIR030C, strain dcg1, hits give low values 0.991 | locus YJL092W, strain hpr5, hits give low values 0.996 | locus YJL095W, strain BCK1 (second series), hits give low values 0.99 | locus YJL095W, strain BCK1, hits give low values 0.985 and 0.949 | locus YJL115W, strain asf1, hits give low values 0.993 | locus YJL129C, strain trk1, hits give low values 0.99 | locus YJL134W, strain LCB3, hits give low values 1.01 | locus YJL154C, strain vps35, hits give low values 0.994 | locus YJL164C, strain tpk1, hits give low values 1.01 | locus YJL166W, strain qcr8, hits give low values 1.02 | locus YJL168C, strain set2, hits give low values 0.986 | locus YJL187C, strain SWE1 (second series), hits give low values 0.997 | locus YJL187C, strain SWE1, hits give low values 1.01 | locus YJR066W, strain TOR1, hits give low values 0.9 | locus YJR075W, strain HOC1, hits give low values 1.01 | locus YKL068W, hits give low values 0.984 | locus YKL085W, strain MDH1 (second series), hits give low values 1.02 | locus YKL085W, strain MDH1, hits give low values 1.02 | locus YKL160W, strain elf1, hits give low values 1 | locus YKL190W, strain CNB1, hits give low values 1 | locus YKR001C, strain vps1, hits give low values 0.983 | locus YKR026C, strain gcn3, hits give low values 1.01 | locus YKR091W, strain srl3, hits give low values 1 | locus YLL001W, strain dnm1, hits give low values 1.01 | locus YLL026W, hits give low values 0.995 | locus YLL041C, strain sdh2, hits give low values 0.987 | locus YLR027C, strain aat2, hits give low values 1 | locus YLR039C, strain RIC1, hits give low values 0.985 | locus YLR058C, strain SHM2, hits give low values 1.01 | locus YLR102C, strain apc9, hits give low values 0.997 | locus YLR113W, strain HOG1, hits give low values 0.966 | locus YLR221C, strain rsa3, hits give low values 1.02 | locus YLR258W, strain gsy2, hits give low values 0.995 | locus YLR262C, strain YPT6 (second series), hits give low values 0.979 | locus YLR262C, strain YPT6, hits give low values 1.02 | locus YLR268W, strain sec22, hits give low values 1.01 | locus YLR320W, strain mms22, hits give low values 0.999 | locus YLR342W, strain FKS1, hits give low values 1 | locus YLR357W, strain rsc2, hits give low values 1.01 | locus YLR370C, strain arc18, hits give low values 1.02 | locus YLR371W, strain rom2, hits give low values 1 | locus YLR384C, strain iki3, hits give low values 0.987 | locus YLR418C, strain cdc73, hits give low values 0.954 | locus YML016C, strain PPZ1, hits give low values 1.01 | locus YML032C, strain rad52, hits give low values 0.985 | locus YML120C, strain ndi1, hits give low values 1.02 | locus YML124C, strain tub3, hits give low values 0.987 | locus YMR058W, strain fet3, hits give low values 1 | locus YMR078C, strain ctf18, hits give low values 0.981 | locus YMR125W, strain sto1, hits give low values 0.99 | locus YMR129W, hits give low values 1 | locus YMR205C, strain PFK2, hits give low values 1.01 | locus YMR223W, strain ubp8, hits give low values 0.983 | locus YMR231W, strain pep5, hits give low values 0.991 | locus YMR263W, strain SAP30, hits give low values 1.01 | locus YMR307W, strain GAS1, hits give low values 1.03 | locus YNL067W, strain RPL9B, hits give low values 0.997 | locus YNL071W, strain lat1, hits give low values 1.01 | locus YNL153C, strain GIM3, hits give low values 0.999 | locus YNL183C, strain NPR1, hits give low values 0.935 | locus YNL209W, strain ssb2, hits give low values 1.02 | locus YNL233W, strain BNI4, hits give low values 1.02 | locus YNL248C, strain rpa49, hits give low values 1.01 | locus YNL250W, strain rad50, hits give low values 0.995 | locus YNL271C, strain bni1, hits give low values 1 | locus YNL298W, strain CLA4, hits give low values 1.01 | locus YNL307C, strain MCK1, hits give low values 0.995 | locus YNL322C, strain KRE1 (second series), hits give low values 0.987 | locus YNL322C, strain KRE1, hits give low values 1.01 | locus YNR049C, strain mso1, hits give low values 1.01 | locus YNR052C, strain pop2, hits give low values 0.987 | locus YOL006C, strain TOP1, hits give low values 0.965 | locus YOL012C, strain htz1 1.15 | locus YOL147C, strain pex11, hits give low values 1 | locus YOR001W, strain rrp6, hits give low values 1.01 | locus YOR061W, strain CKA2, hits give low values 1.01 | locus YOR069W, strain VPS5, hits give low values 1 | locus YOR070C, strain gyp1, hits give low values 1.01 | locus YOR080W, strain dia2, hits give low values 1 | locus YOR083W, strain WHI5, hits give low values 1 | locus YOR106W, strain vam3, hits give low values 1.03 | locus YOR136W, strain idh2, hits give low values 0.992 | locus YOR144C, strain elg1, hits give low values 0.995 | locus YOR184W, strain ser1, hits give low values 1.01 | locus YOR231W, strain MKK1, hits give low values 0.957 | locus YOR265W, strain rbl2, hits give low values 1.02 | locus YOR270C, strain vph1, hits give low values 0.886 | locus YOR290C, strain snf2, hits give low values 0.998 | locus YOR316C, strain cot1, hits give low values 0.997 | locus YPL051W, strain arl3, hits give low values 0.997 | locus YPL055C, strain LGE1, hits give low values 1.03 | locus YPL078C, strain atp4, hits give low values 1.01 | locus YPL106C, strain sse1, hits give low values 1.02 | locus YPL240C, strain hsp82, hits give low values 0.998 | locus YPL241C, strain CIN2, hits give low values 1 | locus YPL256C, strain CLN2, hits give low values 0.96 | locus YPR119W, strain clb2, hits give low values 0.992 | locus YPR141C, strain kar3, hits give low values 0.99 | locus YPR163C, strain tif3, hits give low values 0.989 | locus YPR167C, strain met16, hits give low values 0.985 | strain wtn01, hits give low values 0.993
